The supplement of paper PMC10515830
Where a name gives a salt, the structure may show the parent alone.

Tests used:
Details in all cases: 10 µM; exposure time 6 h
[1] = tested on: Danio rerio larvae (5 dpf); assay: difference in excitability vs DMSO (percentage points); higher = more excitable than DMSO
In short: (§1)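 Wild-type 5 dpf zebrafish larvae in 96-well plates were given 100 µL egg water containing library compound at 10 µM final for 6 h. After 3 h of exposure, plates at 28.5 ℃ were photographed every 6 s during a 3-h programme of moving lines and 100 ms, 400Hz tones. Z-LaP Tracker (a DeepLabCut model) quantified each behaviour, averaged over 48 larvae per compound. Values are the compound mean minus the DMSO-vehicle control, in percentage points.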

[2] = tested on: Danio rerio larvae (5 dpf); assay: difference in startle response vs DMSO (percentage points); higher = stronger startle than DMSO
In short: as §1

[3] = tested on: Danio rerio larvae (5 dpf); assay: difference in activity during first hour vs DMSO (percentage points); higher = more activity than DMSO
In short: as §1

[4] = tested on: Danio rerio larvae (5 dpf); assay: difference in habituation to acoustic stimuli vs DMSO (percentage points); higher = more habituation than DMSO
In short: as §1

[5] = tested on: Danio rerio larvae (5 dpf); assay: difference in combined optomotor response to red, green and blue moving lines vs DMSO (percentage points); higher = stronger optomotor response than DMSO
In short: as §1

| SMILES | difference in excitability [1] | difference in startle response [2] | difference in activity during first hour [3] | difference in habituation to acoustic stimuli [4] | difference [5] |
| --- | --- | --- | --- | --- | --- |
| COc1ccc(CC(C)NCC(O)c2ccc(O)c(NC=O)c2)cc1 (stereo not given) [Formoterol (hemifumarate hydrate)] | 9.74 | -13.1 | 49.1 | -7.8 | 1.18 |
| Cc1ccc(Cl)c(Nc2ccccc2C(=O)O)c1Cl [Meclofenamate (sodium salt)] | 11.1 | 12.4 | -18 | -13.1 | -19.7 |
| O=C1C(O)=C([C@H]2CC[C@H](c3ccc(Cl)cc3)CC2)C(=O)c2ccccc21 [Atovaquone] | -0.794 | -0.517 | -0.977 | -6.16 | -7.53 |
| CCN[C@H]1CN(CCCOC)S(=O)(=O)c2sc(S(N)(=O)=O)cc21 [Brinzolamide] | 2.16 | -4.77 | -5.26 | -5.35 | 1.28 |
| CC(C)(Oc1ccc(C(=O)c2ccc(Cl)cc2)cc1)C(=O)O [Fenofibric Acid] | 2.08 | 4.69 | 11.8 | 0.387 | 6.16 |
| OC(CNCC(O)C1CCc2cc(F)ccc2O1)C1CCc2cc(F)ccc2O1 (stereo not given) [Nebivolol (hydrochloride)] | 9.49 | -4.14 | 2.55 | -2.7 | -10.6 |
| Nc1nc(NC2CC2)c2ncn([C@H]3C=C[C@@H](CO)C3)c2n1 [Abacavir (sulfate)] | -1.01 | -0.154 | 7.36 | -0.118 | 5.64 |
| NS(=O)(=O)c1cc2c(cc1Cl)NCNS2(=O)=O [Hydrochlorothiazide] | -7.7 | 3.06 | 2.42 | 1.66 | 2 |
| CCN1CCN(C(=O)N[C@@H](C(=O)N[C@@H]2C(=O)N3[C@@H]2SC(C)(C)[C@@H]3C(=O)O)c2ccccc2)C(=O)C1=O [Piperacillin (sodium salt)] | 2.92 | 2.6 | 14.2 | -3.02 | 5.57 |
| CC(C)[C@H](N)C(=O)OCC(CO)OCn1cnc2c(=O)nc(N)[nH]c21 (stereo not given in full) [Valganciclovir (hydrochloride)] | -0.104 | 2.52 | -5.18 | 1.35 | 3.33 |
| CCC(=O)OCC(=O)[C@@]1(OC(=O)CC)[C@H](C)C[C@H]2[C@H]3[C@H]([C@@H](O)C[C@@]21C)[C@@]1(C)C=CC(=O)C=C1C[C@H]3Cl [Alclometasone Dipropionate] | 3.59 | 5.9 | -1.03 | -0.676 | 5.42 |
| CC(C)N(CCCCOCC(=O)NS(C)(=O)=O)c1cnc(-c2ccccc2)c(-c2ccccc2)n1 | 11.4 | 6.8 | -3.12 | 5.08 | 2.84 |
| CN(C)CC/C=C1/c2ccccc2COc2ccc(CC(=O)O)cc21 [Olopatadine (hydrochloride)] | 2.11 | -1.34 | -6.94 | 3.84 | 2.97 |
| CC(C)C(=O)Oc1ccc(CO)cc1[C@H](CCN(C(C)C)C(C)C)c1ccccc1 [Fesoterodine (fumarate)] | 4.21 | -11.4 | 2.92 | -7.33 | -6.79 |
| O=C1[C@@H]2[C@H]3CC[C@H](C3)[C@@H]2C(=O)N1C[C@@H]1CCCC[C@H]1CN1CCN(c2nsc3ccccc23)CC1 [Lurasidone] | -9.91 | 6.61 | -1.19 | -11.8 | -17 |
| Brc1c(NC2=NCCN2)ccc2nccnc12 [Brimonidine (tartrate)] | -0.928 | -0.293 | -14.2 | 3.89 | 10.9 |
| NCCc1ccc(O)c(O)c1 [Dopamine (hydrochloride)] | 4.19 | -3.68 | 12.6 | 4.17 | 2.15 |
| CO[C@H]1/C=C/O[C@@]2(C)Oc3c(C)c(O)c4c(c3C2=O)C2=NC3(CCN(CC(C)C)CC3)NC2=C(NC(=O)/C(C)=C\C=C\[C@H](C)[C@H](O)[C@@H](C)[C@@H](O)[C@@H](C)[C@H](OC(C)=O)[C@@H]1C)C4=O [Rifabutin] | 10.6 | -5.26 | 2.31 | 3.31 | 3.55 |
| Cc1ccc(C(=O)c2cc(O)c(O)c([N+](=O)[O-])c2)cc1 [Tolcapone] | 5.24 | -9.07 | 8.3 | -6.19 | -0.989 |
| COc1ccnc(C[S+]([O-])c2nc3cc(OC(F)F)ccc3[nH]2)c1OC (stereo not given) [Pantoprazole] | 1.4 | 2.07 | 3.07 | -4.45 | 5.14 |
| CC(C)(C)c1cc(C(C)(C)C)c(NC(=O)c2c[nH]c3ccccc3c2=O)cc1O [Ivacaftor] | 2 | -4.58 | -10 | -2.59 | 5.49 |
| Cc1nc(-c2ccc(OCC(C)C)c(C#N)c2)sc1C(=O)O [Febuxostat] | -0.635 | 0.974 | -3.02 | 3.9 | 5.26 |
| COc1ccc2[nH]c([S+]([O-])Cc3ncc(C)c(OC)c3C)nc2c1 (stereo not given) [Omeprazole] | 14.6 | -0.657 | -0.859 | 0.506 | 5.66 |

| SMILES | difference in excitability [1] | difference in startle response [2] | difference in activity during first hour [3] | difference in habituation to acoustic stimuli [4] | difference [5] |
| --- | --- | --- | --- | --- | --- |
| CC1=C(/C=C/C(C)=C\C=C\C(C)=C\C(=O)O)C(C)(C)CCC1 [9-cis-Retinoic Acid] | 5.5 | -1.66 | 5.1 | 10.2 | 2.9 |
| C[C@H]1C[C@@H]2[C@H]([C@@H](O)C[C@@]3(C)[C@H]2CC[C@]3(O)C(=O)CO)[C@@]2(C)C=CC(=O)C=C12 [Methylprednisolone] | 2.35 | 0.227 | 10.3 | -3.19 | 9.29 |
| COCC1=C(C(=O)O)N2C(=O)[C@@H](NC(=O)/C(=N\OC)c3csc(N)n3)[C@H]2SC1 [Cefpodoxime] | 0.712 | 1.11 | -0.401 | -0.554 | 7.24 |
| CC(C)Cc1ccc(C(C)C(=O)O)cc1 (racemic) [(±)-Ibuprofen] | 15.5 | -4.17 | -2.46 | 3.85 | 6.34 |
| Cc1c(O)cccc1C(=O)N[C@@H](CSc1ccccc1)[C@H](O)CN1C[C@H]2CCCC[C@H]2C[C@H]1C(=O)NC(C)(C)C [Nelfinavir (mesylate)] | 17.7 | 0.499 | -23 | 2.82 | -10.2 |
| OC(Cn1cncn1)(Cn1cncn1)c1ccc(F)cc1F [Fluconazole] | -1.01 | -5.1 | -3.04 | -5.58 | 3.09 |
| CCCC(=O)O[C@]1(C(=O)COC(C)=O)CC[C@H]2[C@@H]3C[C@H](F)C4=CC(=O)C=C[C@]4(C)[C@@]3(F)[C@@H](O)C[C@@]21C [Difluprednate] | 3.2 | 2.35 | 6.57 | 4.62 | -1.11 |
| COCC(=O)Nc1c(I)c(C(=O)NCC(O)CO)c(I)c(C(=O)N(C)CC(O)CO)c1I (stereo not given) [Iopromide] | 3 | -1.37 | 11.3 | 1.33 | 5.16 |
| CCOC(=O)[C@H](CCc1ccccc1)N[C@H]1CCc2ccccc2N(CC(=O)O)C1=O [Benazepril (hydrochloride)] | 7.01 | 3.34 | -2.03 | -3.43 | -7.74 |
| Nc1nc2c(ncn2COC(CO)CO)c(=O)[nH]1 [Ganciclovir] | 1.56 | 3.58 | 7.53 | 2.18 | 4.57 |
| CCOc1nc2cccc(C(=O)OCc3oc(=O)oc3C)c2n1Cc1ccc(-c2ccccc2-c2noc(=O)[nH]2)cc1 [Azilsartan Medoxomil] | 6.47 | -1.67 | -8.07 | 5.02 | -2.25 |
| CCCc1cc(=O)[nH]c(=S)[nH]1 [Propylthiouracil] | 7.08 | 1.86 | 3.37 | -0.81 | 1.84 |
| CCOc1ccccc1OCCN[C@H](C)Cc1ccc(OC)c(S(N)(=O)=O)c1 [Tamsulosin (hydrochloride)] | 25.5 | 3.47 | -3.28 | 1.9 | 1.52 |
| CCCC(CCC)C(=O)O [Valproic Acid (sodium salt)] | 1.2 | 1.47 | -1.97 | -8.1 | 3.32 |
| Cc1c2oc3c(C)ccc(C(=O)N[C@@H]4C(=O)N[C@H](C(C)C)C(=O)N5CCC[C@H]5C(=O)N(C)CC(=O)N(C)[C@@H](C(C)C)C(=O)O[C@@H]4C)c3nc-2c(C(=O)N[C@@H]2C(=O)N[C@H](C(C)C)C(=O)N3CCC[C@H]3C(=O)N(C)CC(=O)N(C)[C@@H](C(C)C)C(=O)O[C@@H]2C)c(N)c1=O [Actinomycin D] | 5.1 | -6.8 | 6.02 | 4.18 | -0.162 |
| CN(CCOc1ccc(CC2SC(=O)NC2=O)cc1)c1ccccn1 (stereo not given) [Rosiglitazone (maleate)] | 10.7 | -3.19 | 10.3 | -2.4 | -0.752 |
| C[C@@H](O)[C@H]1C(=O)N2C(C(=O)O)=C(S[C@@H]3CN[C@H](C(=O)N(C)C)C3)[C@H](C)[C@H]12 [Meropenem (hydrate)] | 3.3 | -1.18 | 0.0616 | -0.499 | 3.61 |
| CC(=O)CC(c1ccccc1)c1c(O)c2ccccc2oc1=O (racemic) [(±)-Warfarin] | 7.35 | -1.45 | -0.141 | -3.9 | -1.34 |
| COc1cc2nc(N3CCN(C(=O)c4ccco4)CC3)nc(N)c2cc1OC [Prazosin (hydrochloride)] | 20.4 | 2.07 | 11.2 | -7.66 | 6.47 |
| O=C(NC[C@H]1CN(c2ccc(N3CCOCC3=O)cc2)C(=O)O1)c1ccc(Cl)s1 [Rivaroxaban] | -1.52 | -3.86 | -2.47 | -4.56 | 1.67 |
| COCCCOc1ccnc(C[S+]([O-])c2nc3ccccc3[nH]2)c1C (stereo not given) [Rabeprazole (sodium salt)] | 2.22 | -0.57 | 7.69 | -4.65 | 15.4 |
| Nc1ccc(S(=O)(=O)c2ccc(N)cc2)cc1 [Dapsone] | 4.16 | 3.11 | 2.88 | 2.23 | 1.86 |
| C[C@H](CCC(=O)O)[C@H]1CC[C@H]2[C@@H]3CC[C@@H]4C[C@H](O)CC[C@]4(C)[C@H]3C[C@H](O)[C@]12C [Deoxycholic Acid] | 13.1 | -0.179 | 23.8 | 3.17 | 0.759 |
